Laboratory results reported in the supplement of paper PMC3484114.
± gives the standard deviation.

These molecules were tested on OVCAR-3-derived ovarian cancer stem-like cells (spheroids) (assay: cell growth relative to untreated control; higher = more growth (less inhibition)). Settings: 2.29 µM; 96 h.
Method in brief: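 Stem-like cells derived from OVCAR-3 spheroids were dissociated with trypsin and seeded at 50,000 cells/mL in stem cell medium in ultra-low attachment 96-well plates, then preincubated for 24 h. Each compound was added at 2.29 uM to 4 replicate wells and left for 96 h at 37°C, 5% CO2. Viability came from TOX8 resazurin fluorescence (ex 560/em 590 nm) read after 4 h. Percent growth was expressed relative to untreated wells, after blank subtraction and removal of outliers by the Grubbs test.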

SMILES | cell growth [%]
O=C1c2ccccc2C(=O)c2sc(Nc3ccc(Cl)c(Cl)c3)nc21 | 9.6 ± 7
OC(CN1CCCCC1)c1ccc(/C=C/c2ccc(Cl)cc2)cc1 (stereo not given) | 112 ± 16
COC(=O)C(=O)C(C(=O)C(=O)Nc1cc(C)ccc1C)c1nc2ccc(C(=O)c3ccccc3)cc2[nH]c1=O (stereo not given) | 91.5 ± 15
Cc1c2cnccc2c(C)c2c1c1ccccc1n2CCOC(=O)c1ccccc1 | 127 ± 35
CC(=O)NC(CC(C)C)C(=O)NC(Cc1ccccc1)C(=O)CCl (stereo not given) | 88.6 ± 12
CCOc1ccccc1NC(=O)CC1Sc2ccccc2NC1=O (stereo not given) | 70.6 ± 14
NC(=O)C1=C[C@H]2[C@H]3C=C[C@@]2(O)C(=O)O[C@@H]3O1 | 91.3 ± 15
CCN(CC)CCNc1ccc(CO)c2sc3ccccc3c(=O)c12 | 99 ± 39
Cc1c2ccncc2cc2c1[nH]c1ccccc12 | 101 ± 20
CCCCCCCCCCCCCCCC[N+](C)(C)Cc1ccc(F)cc1 | 54.1 ± 9.8
C=C1C(=O)C23CC[C@@H]4C(C)(C(=O)OC)CCCC4(C)[C@@H]2CCC1(O)C3 (stereo not given in full) | 13 ± 5.5
C[n+]1c(-c2ccc(/C=C/C=N/NC(=O)c3ccc(C(=O)N/N=C/C=C/c4ccc(-c5cn6ccccc6[n+]5C)cc4)cc3)cc2)cn2ccccc21 | 138 ± 18
O=C(CC(=O)C(F)(F)F)c1csc2ccccc12 | 93.5 ± 13
C=C(C)[C@@H]1CC[C@]2(CO)CC[C@]3(C)[C@H](CC[C@@H]4[C@@]5(C)CC[C@H](O)C(C)(C)[C@@H]5CC[C@]43C)[C@@H]12 | 90 ± 24
O=C1c2ccccc2C(=O)c2c(NCCNCCO)ccc(O)c21 | 67.2 ± 44
COc1cc(C(O)CCBr)c(OC)cc1C (stereo not given) | 86.9 ± 26
N=C1C=C(N)C(=O)c2[nH]c(=O)ccc21 | 95.3 ± 55
COc1ccc(-n2/c(=N/C(=S)N(C)C)ss/c2=N\C(=S)N(C)C)cc1 | 111 ± 15
O=S(=O)(c1cccc(N=C=S)c1)c1cccc(N=C=S)c1 | 111 ± 11
CC(C)c1cccc(O)c(=O)c1 | 91.8 ± 19

SMILES | cell growth [%]
O=S(=O)(O)c1cc(N=Nc2cc(S(=O)(=O)O)c3ccccc3c2O)ccc1/C=C/c1ccc(N=Nc2cc(S(=O)(=O)O)c3ccccc3c2O)cc1S(=O)(=O)O | 110 ± 24
COc1cc(OC)c(OC)cc1/C=C/c1ccnc2ccccc12 | 75.8 ± 10
COc1ccc(N=C2C(=Nc3ccc(OC)cc3)N(c3ccc(N(C)C)cc3)C(=S)N2c2ccc(OC)cc2)cc1 | 72.3 ± 12
CC(=O)NC1C(OCc2ccccc2)OC(CO)C(O)C1OC(C)C(=O)NC(C(=O)NC(CCC(=O)NCCCCNc1c2ccccc2nc2cccc([N+](=O)[O-])c12)C(N)=O)C(C)C (stereo not given) | 105 ± 21
S=C1Nc2cnc3ccccc3c2SC1c1ccccc1 (stereo not given) | 9.8 ± 3.9
Cc1ccc(S(=O)(=O)N2CCSCCSCCSCCSCC2)cc1 | 92.2 ± 26
Cc1cc(O)c2c(c1)C(=O)c1cc(O)cc(O)c1C2=O | 107 ± 17
C/C(=N\NC(=S)N1CCN(C2CCCCCC2)CC1)c1ccccn1 | 14.7 ± 7.5
Nc1nc(Cl)nc2c1ncn2[C@H]1C[C@H](O)[C@@H](CO)O1 | 82.7 ± 17
Cc1ccc(NC(=O)c2cc3ccccc3c(N=Nc3ccccc3O)c2O)c(C)c1 | 75.2 ± 20
Clc1cc2nc[nH]c2cc1Cl | 102 ± 31
CC1C(Oc2c(-c3ccc(O)c(O)c3)oc3c(O)cc(O)cc3c2=O)OC(O)C(O)C1O (stereo not given) | 77.6 ± 18
BrC(/C=N/Nc1nnc(-c2ccccc2)c(-c2ccccc2)n1)C(Br)c1ccccc1 (stereo not given) | 93.9 ± 17
O=C1/C(=C\c2ccc(Cl)c(Cl)c2)CN(C(=O)CCN2CCOCC2)C/C1=C\c1ccc(Cl)c(Cl)c1 | 63.5 ± 9.5
CCCc1c(Cl)nc(Cl)nc1Cl | 96.4 ± 19
O=C1c2ccccc2C(=O)c2sc(Nc3ccc(Cl)cc3)nc21 | 14.5 ± 3.2
CCNC(=O)OCc1c(COC(=O)NCC)c(-c2ccc(Cl)c(Cl)c2)n2c1CCC2 | 74.1 ± 12
C[C@H](CSC(=O)c1ccccc1)C(=O)N1c2ccccc2C[C@H]1C(=O)O | 90.9 ± 9.5
N[C@@H](CSC(c1ccccc1)(c1ccccc1)c1ccccc1)C(=O)O | 34.8 ± 6.7
Cc1cc(N)c2ccccc2[n+]1CCCCCCCCCC[n+]1c(C)cc(N)c2ccccc21 | 41.9 ± 7.2
